The structures appear in SMILES notation. Several values for one entry are separate records, joined by “and”; a condition that tells them apart may be missing. Identical values can stand only once. ± gives the uncertainty stated by the source.
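Further: viable cell number estimated from Alamar Blue fluorescence read at 560/90, part of a single-dose primary screen of an FDA-approved drug library.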

The test concerns U87. In words: cell viability relative to vehicle control; higher = less growth inhibition (less active). Conditions: 10 µM; 72 h.
On to `C[C@]12CC[C@H](O)CC1=CC[C@@H]1[C@@H]2CC[C@@]2(C)[C@H]1CC[C@]2(C)O`, for which the cell viability amounted to 127 ± 3.6%.

As to `NC(=O)OCCCc1ccccc1`, the cell viability was 104 ± 1.9%.

For the molecule `C=C(C)CN1CC[C@]23c4c5ccc(O)c4O[C@H]2c2[nH]c4ccccc4c2C[C@@]3(O)C1C5`, the cell viability is 101 ± 1.4%.

Consider `C#CCN(C)[C@H](C)Cc1ccccc1` [Selegiline], for which the cell viability is 103 ± 1.2%.

Turning to `CC(C)[C@]12O[C@H]1[C@@H]1O[C@]13[C@]1(O[C@H]1C[C@H]1C4=C(CC[C@@]13C)C(=O)OC4)[C@@H]2O`, the cell viability was 26.3 ± 2.5%.

As for `CC[C@@H](C(N)=O)N1CCCC1=O`, the cell viability worked out at 110 ± 12%.

With `C[C@]12CCC(=O)C[C@@H]1CC[C@@H]1[C@@H]2CC[C@@]2(C)[C@H]1CC[C@]2(C)O` [Mestanolone], the cell viability stood at 105.6 ± 0.93%.

With `CC(NC(C)(C)C)C(=O)c1cccc(Cl)c1` (centres undefined), the cell viability is 105% and 107%.

`NC(=O)C[S+]([O-])C(c1ccccc1)c1ccccc1` (centres undefined) [Modafinil]: the cell viability was 107 ± 1.4%.

`COc1cccc(C2(O)CCCCC2CN(C)C)c1` (centres undefined) [Tramadol]: the cell viability was found to be 102 ± 2.1%.

`CCCCC/C=C\C/C=C\C/C=C\C/C=C\CCCC(=O)Nc1ccc(O)cc1`: the cell viability was determined as 100.5 ± 0.91%.

Regarding `FC(F)(F)c1cccc(N2CCNCC2)c1`, the cell viability amounted to 109 ± 1.2%.

Regarding `Cc1ccc(-c2nc3ccc(C)cn3c2CC(=O)N(C)C)cc1`, the cell viability was found to be 106 ± 1.9%.

In the case of `CC[C@@H]1C=CC=CC[C@H](C)[C@@H](O)[C@@H](C)C(=O)[C@H](C)[C@@H](O)[C@H](C)C(=O)[C@H](C)[C@@H](O)[C@H](C)C=CC(=O)O[C@H]2[C@@H](C)[C@@H](CC1)O[C@@]1(CC[C@@H](C)[C@@H](C[C@H](C)O)O1)[C@@H]2C`, the cell viability came to 109 ± 11%.

Broadly, the cell viability is a read-out of living cells in per cent, often relative to untreated cells.

Values taken from the supplement of paper PMC3898565.
